Screen size: about 350,000 compounds; about 2,300 (0.66%) were called active.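 The calls were made as follows: active = mean inhibition of at least 50% after viability correction, with every replicate also passing that limit; inconclusive = mean reaches 50% but only one of two replicates passes; inactive = the rest.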 Many of the other results were omitted from the sample, so actives are more common in it than they were.

Broadly, the inhibition is the change of the read-out against control, counted positive when it falls.

The nature of the assay: blockers of EWS/Fli transcriptional output – A673 cells, NR0B1 luciferase, luminescence, MLPCN library, primary screen (AID 651661).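 Also: firefly luciferase signal divided by Alamar Blue viability fluorescence both relative to DMSO.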 Particulars: A673 NR0B1-luciferase reporter, viability-normalised; at 12.6 µM; stronger effect = higher value. A general note: Reporter assays use an easily measured gene product as a stand-in for the process of interest.
Take `COc1ccc(Cn2c(=S)[nH]c3cc(C(=O)N4CCCCC4)ccc3c2=O)cc1`: the inhibition is -2.4% (inactive).

Take `CCOCCC(=O)Nc1ccc2c(c1)c(=O)n(C)n2-c1ccc2ccccc2c1`: the inhibition is 56.3% (active).

`C[C@@H](NC(=O)C[C@H]1CC[C@H]2[C@H](COc3ccc(NS(=O)(=O)c4ccc(Cl)cc4)cc3C(=O)N2C)O1)c1ccccc1`: the inhibition is 13.8% (inactive).

For `NC(=O)c1ccc(NC(=O)COC(=O)c2c3c(nc4ccccc24)/C(=C\c2ccc4c(c2)OCO4)CCC3)cc1`, the inhibition is -2.89% (inactive).

Regarding `Cc1onc(-c2ccccc2)c1C(=O)N=C(N)c1ccc(Cl)cc1`, the inhibition was -16.4% (inactive).

As to `COCC(=O)N1CC(=O)N2[C@H](CO)[C@@H](c3ccc(C#CC4CCCC4)cc3)[C@H]2C1`, the inhibition is -0.851% (inactive).

Regarding `CC(CN1CCOCC1)OC(=O)c1ccc(Cl)cc1Cl` (stereo not given), the inhibition is -6.54% (inactive).

With `COCC#Cc1ccc([C@H]2[C@H](CO)N3C(=O)CN(C(=O)Nc4ccccc4F)C[C@@H]23)cc1`, the inhibition is 2.04% (inactive).

Consider `CO[C@@H](CN(C)C(=O)Nc1ccc(F)cc1)[C@H](C)CN(Cc1ccccc1Cl)[C@@H](C)CO`, for which the inhibition was 2.29% (inactive).

In the case of `CC(=O)N(C)C[C@H]1Oc2ncc(C#Cc3ccccn3)cc2C(=O)N([C@H](C)CO)C[C@@H]1C`, the inhibition is 1.56% (inactive).

As to `CN(CCO)c1ccc(/C=N/Nc2nncc3ccccc23)cc1`, the inhibition is 67.2% (active).

Turning to `COc1ccc(OC)c(Cc2nnc(CCC(=O)NC3CCCC3)o2)c1`, the inhibition is -17.8% (inactive).

In the case of `C[C@H](O)C#Cc1ccc2c(c1)O[C@H](CN(C)C(=O)C1CCCCC1)[C@@H](C)CN([C@H](C)CO)S2(=O)=O`, the inhibition was 2.27% (inactive).

As to `C[C@H](CO)N1C[C@H](C)[C@@H](CN(C)C(=O)NC2CCCCC2)Oc2ccc(NC(=O)c3ccncc3)cc2CC1=O`, the inhibition was -1.15% (inactive).

Turning to `CCCN(C)C[C@@H]1OCc2cnnn2CCCC(=O)N([C@H](C)CO)C[C@@H]1C`, the inhibition is 0.738% (inactive).

For the compound `Cc1ccccc1-c1ccc([C@H]2[C@@H](CO)N3C(=O)CN(C(=O)c4ccncc4)C[C@H]23)cc1`, the inhibition was 0.78% (inactive).

Take `O=C1C=CC(=O)N1c1ccc(N2CCCCC2)cc1`: the inhibition was 70% (active).

As for `CC[C@]1(O)C[C@@H]2CN(CCc3c([nH]c4ccccc34)[C@@](C(=O)OC)(c3cc4c(cc3OC)N(C)[C@H]3[C@@](O)(C(=O)OC)[C@H](OC(C)=O)[C@]5(CC)C=CCN6CC[C@]43[C@@H]65)C2)C1`, the inhibition was 63% (active).

As to `Cc1ccc(S(=O)(=O)CCC(=O)Nc2nnc(CC(C)C)s2)cc1`, the inhibition was -2.4% (inactive).

`C[C@@H]1CN([C@@H](C)CO)S(=O)(=O)c2ccc(C#Cc3cccnc3)cc2O[C@@H]1CN(C)C(=O)CN(C)C`: the inhibition was 12.9% (inactive).

Turning to `CCCN1C[C@@H](C)[C@@H](OC)CN(C)C(=O)c2cc(NC(=O)C3CCC3)ccc2OC[C@H]1C`, the inhibition was 4.62% (inactive).

Consider `N#C[C@@H]1[C@H](c2ccc(-c3cccnc3)cc2)[C@H](CO)N1C(=O)C1CC1`, for which the inhibition was -1.35% (inactive).

Take `COCC(=O)Nc1ccc2c(c1)C(=O)N(C)[C@@H]1CC[C@H](CC(=O)NCCc3ccccc3)O[C@@H]1CO2`: the inhibition is 6.92% (inactive).

In the case of `O=C1CN(S(=O)(=O)c2ccccc2)C[C@H]2[C@H](c3ccc(C#CCc4ccccc4)cc3)[C@@H](CO)N12`, the inhibition is -2.75% (inactive).

As to `CNC[C@H]1Oc2cc(C#CC3CCCC3)ccc2S(=O)(=O)N([C@H](C)CO)C[C@@H]1C`, the inhibition is 3.9% (inactive).

In the case of `CCC(=O)Nc1ccc2c(c1)C(=O)N(C)C[C@H](OC)[C@@H](C)CN(C(=O)c1cnccn1)[C@@H](C)CO2`, the inhibition was 4.08% (inactive).

In the case of `CC(C)C#Cc1ccc([C@H]2[C@@H](CO)N3CCCCN(C(=O)Nc4ccccc4)C[C@H]23)cc1`, the inhibition was 1.61% (inactive).

With `Cc1cccc(NC(=O)c2nc(S(=O)(=O)Cc3ccccc3)ncc2Cl)c1`, the inhibition is 56.5% (active).

On to `O=c1cc(-c2ccccc2)[nH]c2cc(F)ccc12`, for which the inhibition is 54.2% (active).

Consider `COc1ccc(/C=C/c2noc(-c3ccccc3OC(C)=O)n2)cc1`, for which the inhibition was 6.55% (inactive).

On to `C[C@@H]1CN([C@H](C)CO)C(=O)Cc2cc(NC(=O)CCCCCC(=O)Nc3ccccc3N)ccc2O[C@H]1CN(C)S(=O)(=O)c1ccc(F)cc1`, for which the inhibition is -11% (inactive).

Take `COC(=O)c1cc(C(=O)N(Cc2ccccc2)c2ccccn2)cc([N+](=O)[O-])c1`: the inhibition is 7.71% (inactive).

Turning to `COc1ccccc1CNC(=O)C[C@H]1C[C@H]2c3cc(NS(=O)(=O)c4ccc(F)cc4)ccc3O[C@H]2[C@@H](CO)O1`, the inhibition was -1.41% (inactive).

For `Cn1cnc(S(=O)(=O)N2CC[C@@H]3[C@H]2c2cc(C#Cc4cccc(F)c4)ccc2N[C@@H]3CO)c1`, the inhibition was 0.925% (inactive).

Consider `CCC(C)Cn1c(O)cc2nn(-c3nc4ccccc4s3)c(=O)c-2c1C` (stereo not given), for which the inhibition was 64.5% (active).

With `O=C(Nc1ccc(F)cc1)N[C@@H]1CC[C@H](CC(=O)N2CCCCC2)O[C@H]1CO`, the inhibition was 6.37% (inactive).

In the case of `NC1=CC(=O)C(=O)c2cccnc21`, the inhibition is 57.3% (active).

For `CC(C)NC(=O)N(C)C[C@@H]1Oc2ncc(C#Cc3ccncc3)cc2C(=O)N([C@@H](C)CO)C[C@@H]1C`, the inhibition was -7.78% (inactive).

With `COc1ccc2c3c(n(C)c2c1)[C@H](CO)N(CC1CCOCC1)CC31CCN(C(C)=O)CC1`, the inhibition is 0.574% (inactive).

Turning to `C[C@@H]1CCCCO[C@@H](CN(C)Cc2ccncc2)[C@H](C)CN([C@H](C)CO)C(=O)c2cc(NC(=O)NC3CCCCC3)ccc2O1`, the inhibition was 0.242% (inactive).

With `O=C(NCc1ccncn1)[C@@H]1[C@@H](CO)[C@@H]2Cn3c(ccc(-c4ccc(F)cc4)c3=O)[C@@H]2N1CC1CC1`, the inhibition is 5.67% (inactive).

On to `COC(=O)Cc1[nH]n(-c2nc3ccccc3s2)c(=O)c1C(C)=Nc1ccc(OC)cc1`, for which the inhibition is 67.1% (active).

In the case of `C[C@H]1CN([C@@H](C)CO)S(=O)(=O)c2ccc(C3=CCCCC3)cc2O[C@@H]1CN(C)Cc1ccccc1`, the inhibition was 23.9% (inactive).

Regarding `C[C@@H]1CCCCO[C@H](CN(C)CC2CCCCC2)[C@H](C)CN([C@H](C)CO)C(=O)c2cc(NS(=O)(=O)c3ccc(F)cc3)ccc2O1`, the inhibition was 24.8% (inactive).

On to `Cc1cc(C(=O)Nc2cccc3c2O[C@H](CN(C)C(=O)Nc2ccccc2)[C@@H](C)CN([C@H](C)CO)C3=O)n(C)n1`, for which the inhibition is -4.28% (inactive).
